Compound activity (PubChem BioAssay)
BAZ2B block: blocks human BAZ2B; AlphaScreen BAZ2B-H3K14Ac peptide displacement; Potency, µM (top dose mostly 114 µM), without a hit: at the top dose activity change, negative = inhibition, usual class: inhibitors; 4.4% of 360,000 active; further: potency means the concentration at half of the fitted maximal effect; on the % scale 0 is the no-effect control and ±100 the full control effect; nearly all actives have a fitted effect of over 60% in size
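Complex of BAZ2B and biotin-H3K14Ac (50 nM apiece) forms over 30 min at RT, then faces library compounds up to 110 uM for another 30 min; AlphaScreen beads added, 20 min dark incubation, luminescence read.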
G9a inh: blocks human histone lysine methyltransferase G9a; Q96KQ7; G9a H3K9 monomethylation, AlphaScreen, 2 h; Potency, µM (highest dose often 102 µM), inactives show at the highest dose activity, negative = inhibition, actives largely listed as inhibitors; 8.8% of 350,000 active; further: potency means the concentration at half of the fitted maximal effect; on the % scale 0 is the no-effect control and ±100 the full control effect; nearly all actives have a fitted effect of over 75% in size
Target sequence (Q96KQ7 913-1193 limits assumed): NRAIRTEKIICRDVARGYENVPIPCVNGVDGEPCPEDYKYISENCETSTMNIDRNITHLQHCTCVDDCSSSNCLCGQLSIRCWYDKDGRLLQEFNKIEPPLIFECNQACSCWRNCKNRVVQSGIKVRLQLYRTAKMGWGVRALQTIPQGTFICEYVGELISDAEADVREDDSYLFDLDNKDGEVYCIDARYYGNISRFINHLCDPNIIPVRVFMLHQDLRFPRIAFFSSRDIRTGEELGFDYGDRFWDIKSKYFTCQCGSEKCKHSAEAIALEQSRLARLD
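AlphaScreen read-out: biotin-H3K9 peptide (500 nM) methylation by 20 nM enzyme with 20 uM SAM, 2 h at room temperature after 15 min compound preincubation; anti-monomethyl H3K9 antibody plus donor/acceptor beads, 10 min dark.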
PLK1 PBD block: inhibitors of human PLK1 polo-box domain binding; Plk1 PBD binding of FITC phosphopeptide, fluorescence polarization; Potency, µM, without a hit: max response, negative = inhibition, most hits filed as inhibitors; 2.8% of 360,000 active; further: potency means the concentration at half of the fitted maximal effect; series mostly up to about 57 µM; on the % scale 0 is the no-effect control and ±100 the full control effect; nearly all actives have a fitted effect of over 65% in size
PI5P4K alpha inh: PI5P4K alpha (human) kinase inhibition; P48426; PI5P4Kalpha enzyme, ADP-Glo luminescence, 60 min; active compounds read low; 1.2% of 330,000 active; max response, %; active means max response of -50% or lower; inconclusive means between -30% and -50%; inactive means -30% or higher; further: value at the top dose of about 77 µM; on the % scale 0 is the no-effect control and ±100 the full control effect
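Reactions run in 0.038 M HEPES pH 7.4, 0.28 mM EGTA, 0.1% CHAPS and 5% DMSO, with PI5P4Kalpha, substrate, compound and 5 microM ATP final, one hour at room temperature. Readout is ADP-Glo luminescence.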
HP1b chromo inh: inhibitors of HP1-beta chromodomain binding to methylated histone tails. P83916. AlphaScreen HP1-beta / biotin-H3K9me3 peptide binding. Potency, µM (top dose mostly 114 µM), for the others: top-dose activity change, negative = inhibition, actives largely listed as inhibitors. 0.56% of 390,000 active; further: potency means the concentration at half of the fitted maximal effect; nearly all actives have a fitted effect of over 70% in size
Target sequence (P83916 whole entry, looked up): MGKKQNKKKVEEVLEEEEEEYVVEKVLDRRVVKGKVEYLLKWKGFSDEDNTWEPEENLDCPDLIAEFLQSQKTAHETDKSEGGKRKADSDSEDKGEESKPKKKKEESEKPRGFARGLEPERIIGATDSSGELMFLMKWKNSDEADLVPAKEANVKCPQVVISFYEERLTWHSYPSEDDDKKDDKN
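AlphaScreen: HP1-beta (50 nM) preformed 30 min with biotin-H3(1-18)K9me3 peptide (50 nM) in PBS pH 7.4, 0.01% Tween-20. Compound added for 30 min at RT, then streptavidin donor/nickel chelate acceptor beads (10 ug/mL) for 30 min.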
JMJD2A Tudor inh: JMJD2A Tudor domain (human) inhibition | O75164 | AlphaScreen JMJD2A-Tudor / H3K4me3 peptide binding | Potency, µM (top dose mostly 114 µM), for the others: at the highest dose activity change, negative = inhibition, hits mostly inhibitors | 4.4% of 390,000 active; further: potency means the concentration at half of the fitted maximal effect; on the % scale 0 is the no-effect control and ±100 the full control effect; nearly all actives have a fitted effect of over 50% in size
* marks the source's active call; other numbers are inactive results; ? = inconclusive; . = no result shown; [ ] = dose if it differs, or a comment. Shown are actives, neighbours in structure and some others; about 12% of the full set was active somewhere. Unless noted, the call rests on the fitted dose curve; in most records, active means well fitted curve in the direction sought with a large enough effect; inconclusive means small, poorly fitted or top-dose-only effect, or another doubt; inactive means no such curve, though single readings can be large; an effect the other way counts as inactive or inconclusive.

SMILES	BAZ2B block	G9a inh	PLK1 PBD block	PI5P4K alpha inh	HP1b chromo inh	JMJD2A Tudor inh
Cc1[nH]nc(SCC(=O)NCc2ccccc2)c1[N+](=O)[O-]	14.8%	-4.9%[59 µM]	-2.8%	2.8	29.8%	2.8%
NNC(=S)NCCc1ccccc1	?	12.0%[12.7 µM]	-27.6%	4.6	2.3%	?
COc1cc(CCC(=O)Oc2ccc(C(C)=O)cc2)cc(OC)c1OC	-4.5%	70.8µM*	-2.2%	1.1	33.2%	-4.8%
COc1ccc(NC(=O)C2(C)CCN2Cc2ccccc2Cl)cc1OC (configuration not stated)	.	.	-14.5%	0.6	.	.
O=C(c1ccc(CSc2nc3ccncc3[nH]2)cc1)N1CCN(c2cccc(Cl)c2)CC1	35.5µM*	44.7µM*	-1.9%	2.3	13.1%	?
Oc1cc(O)c(CN2CCOCC2)cc1CN1CCOCC1	.	.	?	4.0	70.8µM*	79.4µM*
Brc1cccc(/C=N/Nc2nn[nH]n2)c1	?	50.1µM*	3.6%	-8.3	39.6%	-6.1%
COCc1n[nH]c(=S)n1-c1cccc2ccccc12	-0.2%	15.8µM*	-7.4%	.	17.5%	20µM*
CC1CN(C(=O)CCC(=O)N2CCCCC2)c2ccccc2O1 (configuration not stated)	11.5%	.	-13.8%	-4.1	8.2%	-23.1%
O=C(CNC(=O)c1ccco1)Nc1ccc(N2CCCCCC2)cc1	?	?	-6.7%	-0.8	-31.8%	?
COc1ccccc1/C=C/C(=C1/C(=O)N(c2ccccc2)N=C1C)c1ccc(C)cc1	2.82µM*	?	-24.9%	2.3	2.51µM*	2.82µM*
CCN(CCNC(=O)C1CCC(=O)N1Cc1ccc(C)cc1)c1ccccc1 (configuration not stated)	-23.8%	50.1µM*	0.7%	-2.3	28.0%	3.7%
CC(C)(C)c1cnnn1-c1ccc(C=O)cc1	3.0%	0.9%[59 µM]	-10.1%	.	13.1%	-10.6%
S=c1[nH]ccn1-c1c(Cl)cccc1Cl	-11.8%	10µM*	-9.9%	2.1	25.4%[57 µM]	1.8%
COc1ccc2[nH]c(=O)c(C(=O)O)cc2c1	-15.7%	-21.3%	-9.1%	-6.5	-3.4%	8.9%
CC(C)(C)c1cnnn1-c1ccc(C(=O)CCl)cc1	-20.3%	?	6.7µM*	.	21.6%	-21.3%
COCCn1c(CNC(=O)c2cc(OC)c(OC)c(OC)c2)nc2cccnc21	-1.9%	-17.1%[59 µM]	.	.	28.3%[57 µM]	-10.0%
COc1cccc(C2CC(=O)Nc3c2c(=O)[nH]c2ncnn32)c1 (configuration not stated)	-3.7%	0.6%	0.9%	4.9	25.4%	35.5µM*
Cc1ccc(NC(=O)c2nc[nH]c2C(=O)Nc2ccc(C)cc2)cc1	1.6%	5.4%[59 µM]	-4.4%	-0.2	23.9%	-13.1%
N#Cc1nc(-c2ccco2)oc1N1CCN(Cc2ccccc2)CC1	50.1µM*	?	-2.6%	10.3	-24.4%	?
COc1cccc(-c2cc(C(=O)N3CCN(C(=O)c4ccco4)CC3)on2)c1	-21.1%	5.5%	-20.1%	-14.5	13.5%	-7.6%
O=C(CSc1ccsc1[N+](=O)[O-])NC1CCCC1	-37.8%	31.6µM*	-18.4%	?	5.3%	-24.1%
CCCCC(c1nnnn1CCOC)N1CCN(Cc2ccccc2)CC1 (configuration not stated)	-31.5%	?	-13.3%	9.3	74.3%	-31.0%
CC(C)C(C(=O)O)N1C(=O)/C(=C/c2cccn2C)SC1=S (configuration not stated)	?	-15.9%[59 µM]	40.3%	0.5	-2.0%	-25.1%
CCOC(=O)c1ccccc1NC(=O)N1CCn2c(C)ccc2C1CC (configuration not stated)	-10.8%	22.4µM*	-2.3%	-2.8	29.2%	-16.9%
SMILES	BAZ2B block	G9a inh	PLK1 PBD block	PI5P4K alpha inh	HP1b chromo inh	JMJD2A Tudor inh
CCC1(CC)N([O-])C(C)=C(c2ccccc2)[N+]1=O	3.3%	9.8%	-10.1%	-5.9	19.3%	-10.4%
COc1ccc(N=c2cc(-c3ccc(O)cc3)oc3ccccc23)cc1	44.7µM*	?	7.3%	3.2	?	35.5µM*
O=C(O)CCC(=O)Nc1sc2c(c1C(=O)Nc1cccc3ccccc13)CCCCC2	?	22.4µM*	-29.5%	-9.2	-5.1%	?
Nc1ccc(Cc2nc3cc4ccccc4cc3[nH]2)cc1	-35.5%	-21.8%[59 µM]	0.7%	.	4.8%	?
Cn1cccc1/C=C1\SC(=S)N(Nc2ccccc2)C1=O	20µM*	.	9.0%	0.3	?	?
COc1ccc(CCNCC(O)COc2ccc(Cl)cc2)cc1OC (configuration not stated)	-16.8%	19.4%[59 µM]	-6.9%	7.5	20.8%	-24.3%
C[C@H](NC(=O)[C@@H]1CCCN1C(=O)[C@@H]1CCCN1)c1ccccc1	.	.	-7.9%	4.0	.	.
COc1ccc(N2CC(C(=O)NCc3n[nH]c(=O)c4ccccc34)CC2=O)cc1 (configuration not stated)	8.1%	-22.2%[12.7 µM]	-7.8%	-4.0	21.9%	-2.8%
CC1Cc2ccccc2N1Cc1nc2scc(-c3cccs3)c2c(=O)[nH]1 (configuration not stated)	-32.5%	44.7µM*	-2.3%	2.7	22.2%	-15.2%
CCOC(=O)c1cc(-c2ccc(/C=C3/C(=O)NC(=O)C(C#N)=C3C)o2)ccc1Cl	50.1µM*	35.5µM*	3.36µM*	.	39.8µM*	56.2µM*
COc1cccc(-c2cn3nc(C)c(C)nc3n2)c1	12.1%	20µM*	0.1%	-22.6	49.0%	-17.1%
CC(C)CSC1=NSC2=NC(=O)/C(=C\c3cccs3)C(=N)N12	?	44.7µM*	?	?	-4.2%	?
Cc1ccc(-n2c(-c3cccc(C)c3)n[nH]c2=S)cc1	-27.8%	-126.8%	-8.8%	.	-7.9%	20µM*
CSc1ccccc1C(=O)N1CCN(c2cccc(Cl)c2)CC1	-31.0%	-40.1%	-22.8%	0.3	20.1%	-7.2%
Cc1ccccc1-n1cc[nH]c1=S	4.9%	12.6µM*	?	-5.2	15.7%	10µM*
CC(C)(C)c1cccc(S(=O)(=O)N2CCN(c3nc(-c4cccs4)nc4ccccc34)CC2)c1	.	.	.	.	32.2%	-17.0%
Nc1c(C(=O)Nc2ccccc2Cl)nnn1-c1ccc2c(c1)OCCO2	-17.6%	19.4%	3.2%	-3.2	31.5%	1.0%
CCCCN(C)CCCNC(=O)C1CCN(c2nc3ccc(CC)cc3s2)CC1	-8.5%	-35.6%[59 µM]	.	.	21.2%	-9.6%
